Screening data as filed in PubChem.
USP2a inh = qHTS Assay for Inhibitors of Ubiquitin-specific Protease USP2a Using CHOP2 as the Reporter; 330,000 compounds, 0.01% hits; Potency, µM (series often up to 38.3 µM), hits mostly inhibitors; USP2 core, Ub-CHOP2 coupled fluorogenic reporter, 485/531; AID 463254, 2010; Ubiquitin carboxyl-terminal hydrolase 2 (Homo sapiens), O75604
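USP2 core (10nM final) preincubated 30min RT with compound in 20mM Tris-HCl pH 8.0, 2mM CaCl2, 2mM beta-mercaptoethanol, 0.05% CHAPS; 25nM Ub-CHOP2 plus 25nM reporter substrate added, fluorescence (Ex485/Em531) read after 60min.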
GALK inh = qHTS Assay for Inhibitors of Human Galactokinase (GALK); P51570; Purified GALK, Kinase-Glo residual ATP luminescence; Potency, µM (doses to about 57.5 µM), hits mostly inhibitors; 270,000 compounds, 0.007% hits; AID 1868, 2009
Target sequence (P51570 whole entry, looked up): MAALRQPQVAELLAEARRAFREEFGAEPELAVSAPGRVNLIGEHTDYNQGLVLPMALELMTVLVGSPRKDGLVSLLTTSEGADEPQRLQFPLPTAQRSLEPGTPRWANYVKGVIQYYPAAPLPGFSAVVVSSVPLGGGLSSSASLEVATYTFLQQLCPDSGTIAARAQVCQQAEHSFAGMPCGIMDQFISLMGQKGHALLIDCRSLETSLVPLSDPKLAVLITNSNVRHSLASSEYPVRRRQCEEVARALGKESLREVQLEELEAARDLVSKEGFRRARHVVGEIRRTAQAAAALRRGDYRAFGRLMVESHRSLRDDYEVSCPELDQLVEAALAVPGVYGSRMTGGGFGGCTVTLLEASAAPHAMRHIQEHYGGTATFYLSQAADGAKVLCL
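The enzyme phosphorylates galactose (100 uM) using ATP (35 uM); inhibition is detected as higher residual ATP, quantified by bioluminescence after 1 h reaction at room temperature, pH 8.0.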
FBPA coupling cs = qHTS Assay for Inhibitors of Fructose-1,6-bisphosphate Aldolase from Giardia Lamblia: Coupling assay counterscreen; activity change, negative = inhibition, % at 58.2 µM, hits read low; coupling enzyme system counterscreen, AmpLite Red fluorescence; 290,000 compounds, 0.67% hits; AID 2472, 2010; in the data active = activity change below about -30%
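Coupling enzymes only (glyceraldehyde-3-phosphate) + compound, at 57.5 uM final, 10 min RT; add substrate/coupling/AmpLite Red mix, 20 min RT; fluorescence ex 525/em 598 nm. Actives flag coupling-system interference.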
VDR inh = Inhibitors of the vitamin D receptor (VDR): qHTS | Vitamin D3 receptor (Homo sapiens), P11473 | VDR-SRC2-3 peptide fluorescence polarization, 2 h | Potency, µM, hits mostly inhibitors | 400,000 compounds, 0.93% hits | AID 504847, 2011
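Fluorescence polarization assay of small-molecule disruption of VDR binding to coregulator peptide SRC2-3. Compounds and controls pin-transferred, then read after 2 h incubation at ambient room temperature.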
USP1-UAF1 inh = Inhibitors of USP1/UAF1: Primary Screen. recombinant USP1/UAF1, Ub-Rhodamine cleavage fluorescence. Ubiquitin carboxyl-terminal hydrolase 1 (Homo sapiens), O94782. Potency, µM (highest dose often 57.1 µM), usual class: inhibitors. AID 743255, 2014. 390,000 compounds, 0.23% hits; note: nearly all actives have a fitted effect of over 60% in size
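In this screen, compounds sit with the deubiquitinase complex (1nM) for 15 min at room temperature before Ub-Rho is added at 150nM final. Fluorescence rise is then followed for 6 reads every 60 seconds.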
PLK1 PBD block = qHTS for Inhibitors of PLK1-PDB (polo-like kinase 1 - polo-box domain): Primary Screen. Plk1 PBD binding of FITC phosphopeptide, fluorescence polarization. 360,000 compounds, 2.8% hits. Potency, µM, actives largely listed as inhibitors. AID 720504, 2013. Serine/threonine-protein kinase PLK1 (Homo sapiens), P53350; note: series mostly up to about 57 µM; nearly all actives have a fitted effect of over 65% in size
Of the large screens only hits and unclear results are named; the others gave an inactive call. Shown are actives, neighbours in structure and some others; about 3.2% of the full set was active somewhere. Unless noted, calls come from the whole dose curve; as a rule, active = well fitted curve in the direction sought with a large enough effect; inconclusive = small, poorly fitted or top-dose-only effect, or another doubt; inactive = no such curve, though single readings can be large; an effect the other way counts as inactive or inconclusive.

COc1ccccc1NS(=O)(=O)c1cccc(NC(=O)C(C)NC(=O)c2ccco2)c1 (stereo unspecified)	none (no result: GALK inh, FBPA coupling cs)
O=C1OCC2OC(O)C(O)C(O)C2OC(=O)c2cc(O)c(O)c(O)c2-c2c(O)c(O)c3oc(=O)c4c(c(O)c(O)c5oc(=O)c2c3c54)-c2c1cc(O)c(O)c2O (stereo unspecified)	USP2a inh 0.5µM (no result: VDR inh, USP1-UAF1 inh, PLK1 PBD block)
O=C(NCC(=O)N1CCN(C(=O)c2ccco2)CC1)c1ccc(Br)cc1	PLK1 PBD block 21.2µM (no result: FBPA coupling cs)
COc1ccc(-c2cc(=O)oc3cc(OCC(=O)Nc4ccccn4)ccc23)cc1	VDR inh inconclusive, PLK1 PBD block 3µM
COc1ccc(-c2csc(Nc3ccc(S(=O)(=O)Nc4cc(C)on4)cc3)n2)cc1	PLK1 PBD block 19µM
Cc1cccc(C(=O)OCC(=O)c2ccc3c(c2)OCCO3)c1O	none (no result: GALK inh, FBPA coupling cs)
COc1ccc(OCC(=O)Nc2nc3ccccc3[nH]2)cc1	none
CCCCc1oc2ccccc2c1C(=O)c1cc(I)c(N(CC)CCOCC)c(I)c1	none (no result: USP2a inh, GALK inh, FBPA coupling cs, USP1-UAF1 inh, PLK1 PBD block)
Cc1ccc(C(=O)N[C@H](C(=O)OCc2nnc(-c3ccccc3)o2)C(C)C)cc1	none
O=C(Nc1nnc(Cc2ccccc2)s1)C1CCN(C(=O)c2ccco2)CC1	PLK1 PBD block 27µM
O=C(Cn1nc(Cl)nc1Cl)c1ccc2c(c1)OCCO2	PLK1 PBD block 12µM
Cc1ccc(S(=O)(=O)N2C3CCCCC3O[C@H]2CC(=O)c2ccc(F)cc2)cc1 (stereo partly specified)	none (no result: USP2a inh, GALK inh, FBPA coupling cs, VDR inh, USP1-UAF1 inh)
CC(C)CC(=O)NC(NC(=S)Nc1ccccc1)C(Cl)(Cl)Cl (stereo unspecified)	VDR inh inconclusive, PLK1 PBD block 30µM
O=C(/C=C/c1cn(-c2ccccc2)nc1-c1cccnc1)c1ccco1	VDR inh 50µM
O=C1/C(=C\c2ccco2)NC(=S)N1c1ccccc1	PLK1 PBD block inconclusive
O=S(=O)(c1ccccc1)N1CCN(S(=O)(=O)c2ccc(F)cc2)CC1	none
O=C(Nc1cc(Cl)ccc1Cl)c1cc([N+](=O)[O-])cc(Br)c1O	VDR inh 79µM (no result: USP2a inh, GALK inh, FBPA coupling cs, USP1-UAF1 inh, PLK1 PBD block)
CCOC(=O)N1CCN(C(=O)C2CC(=O)N(c3ccccc3)C2)CC1 (stereo unspecified)	none (no result: FBPA coupling cs)
CCCC(=O)Nc1cc2nn(-c3ccc(OC)cc3)nc2cc1C	none (no result: USP2a inh, GALK inh, FBPA coupling cs, PLK1 PBD block)
CCN(C(=O)c1c(C)cc(=O)oc1C)c1ccc2c(c1)OCO2	none
Cc1cccc(C(O)(C(=O)NNc2ccc3ccccc3n2)c2cccc(C)c2)c1	none
O=C(NCCS(=O)(=O)c1ccc(Cl)cc1)c1ccc(F)cc1	VDR inh inconclusive, PLK1 PBD block 21µM
Cc1ccc(CN(C(=O)COc2ccc(C)c(C)c2)C2CCS(=O)(=O)C2)o1 (stereo unspecified)	PLK1 PBD block 27µM
CCC(=O)n1nc(-c2ccco2)nc1SCc1ccccc1	none
COc1cccc(-c2nnc(-c3ccc(C(F)(F)F)cc3)o2)c1OC	none
CN(C1CCCCC1)S(=O)(=O)c1cccc(C#N)c1	PLK1 PBD block 24µM
COc1ccc2[nH]c3c(c2c1)CCN1C(=O)C(CC(=O)NCCCN(C)C)C[C@H](C(=O)N2CCCCC2)[C@@]31CCc1ccccc1 (stereo partly specified)	none (no result: GALK inh, FBPA coupling cs)
O=C(CCCOc1ccc(Cl)cc1Cl)N/N=C/c1ccc(Cl)cc1	VDR inh inconclusive, PLK1 PBD block 15µM
O=C(COC(=O)/C=C/c1ccccc1[N+](=O)[O-])NC1CC1	VDR inh 71µM, PLK1 PBD block 17µM
O=C(CC1CCCCC1)Nc1ccc(-c2ccc3nncn3n2)cc1	none
CCOC(=O)NCc1ccc(S(=O)(=O)Nc2ccccc2C)cc1	none
O=C1C2C3C=CC(C3=C(c3ccccc3)c3ccccc3)C2C(=O)N1Cc1ccccc1 (stereo unspecified)	PLK1 PBD block 67µM
CNC(=S)NNc1ccccc1[N+](=O)[O-]	VDR inh 70.8µM
COc1cc(NC(=O)COC(=O)CCCC2=NS(=O)(=O)c3ccccc3N2)cc(OC)c1	PLK1 PBD block 21µM (no result: FBPA coupling cs)
CCCC[C@@H](C)/C=C(C)/C=C(\C)C(=O)NC1=C[C@@](O)(/C=C/C=C/C=C/C(=O)NC2=C(O)CCC2=O)[C@@H]2O[C@@H]2C1=O	VDR inh 2.2µM (no result: USP2a inh, GALK inh, USP1-UAF1 inh, PLK1 PBD block)
Cc1ccc(/C=C2/SC(=S)N(C3CCCCC3)C2=O)o1	PLK1 PBD block inconclusive
O=c1oc2c(CN3CCCCC3)c(O)ccc2cc1-c1nc2ccccc2[nH]1	USP2a inh inconclusive, USP1-UAF1 inh 28µM, PLK1 PBD block 27µM
CC[C@]12c3[nH]c4cc(-c5ccco5)ccc4c3CCN1C(=O)[C@@H](CC(=O)NCCC1=CCCCC1)C[C@@H]2C(=O)N1CCN(C(=O)C2CC2)CC1	VDR inh inconclusive, PLK1 PBD block 21µM (no result: GALK inh, FBPA coupling cs)
COc1ccc2[nH]c(S(=O)Cc3ncc(C)c(OC)c3C)nc2c1 (stereo unspecified)	USP1-UAF1 inh inconclusive (no result: VDR inh)
Nc1cc(-c2ccncc2)c[nH]c1=O	FBPA coupling cs -73.1, VDR inh 20µM, USP1-UAF1 inh 39.8µM, PLK1 PBD block 29.9µM
Cc1cc(Cl)ccc1OCCCC(=O)N/N=C/c1cccc([N+](=O)[O-])c1	FBPA coupling cs -36
Cc1ccc(S(=O)(=O)/N=C2\C(=O)c3ccccc3C([O-])=C2n2cc[n+](CCC(C)C)c2)cc1	FBPA coupling cs -52.0, USP1-UAF1 inh inconclusive
Cc1ccc2c(c1)C(=O)C(=O)N2Cc1ccccc1	VDR inh 79µM (no result: GALK inh, FBPA coupling cs)
c1csc(Cc2nn3c(-c4n[nH]c5c4CCC5)nnc3s2)c1	PLK1 PBD block 2.67µM
O=C(OCn1ncc(Br)c(Br)c1=O)c1ccccc1Cl	VDR inh 22µM, PLK1 PBD block 19µM
O=c1[nH]nc(CNc2ccc(O)cc2)c2ccccc12	FBPA coupling cs -49, VDR inh inconclusive, USP1-UAF1 inh inconclusive
CC1CCCN(C(=O)CN2C(=O)CSc3ccc(S(=O)(=O)N4CCOCC4)cc32)C1 (stereo unspecified)	PLK1 PBD block 26.7µM
CCc1oc2ccccc2c1C(=O)c1cc(I)c(O)c(I)c1	VDR inh 32µM (no result: USP2a inh, GALK inh, FBPA coupling cs, USP1-UAF1 inh, PLK1 PBD block)
COC(=O)CCN1CCC(c2cc(-c3cccc(C(F)(F)F)c3)n[nH]2)CC1	none
O=C(O)C1Nc2c(C(F)(F)F)ccc(Cl)c2C2C=CCC12 (stereo unspecified)	VDR inh inconclusive, PLK1 PBD block 26.7µM
CNC(=S)N/N=C/c1ccc(-c2ccc(C(=O)O)cc2)o1	PLK1 PBD block inconclusive
Cc1cccc(C)c1N1CCN(C(c2ccnc3ccccc23)c2nnnn2-c2ccc3c(c2)OCCO3)CC1 (stereo unspecified)	none (no result: USP2a inh, GALK inh, FBPA coupling cs, VDR inh, USP1-UAF1 inh)
CCOC(=O)c1c(NC(=O)CSc2nnc(-c3cccnc3)o2)sc(C)c1C	none
